# About 8,800 targets were measured; listed, in parts, are those with a hit and a random draw of the rest. About 0.5% of all pairs of compound and target were hits. Unmarked numbers belong to inactive results.
# How the values were obtained:
# Test in all cases: log2 fold change, soluble protein after heating vs DMSO (PISA); higher = thermal stabilisation; K562 lysate, 10 uM; active = over 0.2 and 3.5 SD of the protein, either way, in both replicates (recomputed)
# erlotinib = compound: C#Cc1cccc(Nc2ncnc3cc(OCCOC)c(OCCOC)cc23)c1 [erlotinib]
# Summary of the method: (§1)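 Soluble protein was defined as the supernatant remaining after 21,000xg for 90 min, following pooling of heated aliquots and adjustment to 0.5% NP-40 at 4°C. Before that, crude K562 extract at 1 mg/mL protein in PBS pH 7.4 with 1 mM MgCl2 was treated with 10 μM compound for 30 min and heated for 3 min across 48°C-58°C. Quantification used TMTpro 16plex LC-MS/MS with channel sums equalised, and values are log-two fold changes in thermal stability relative to solvent controls from duplicates.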
# [1] = compound: C/C(=N\NC(=O)C1=CC(=CC=C1)S(=O)(=O)N2CCOCC2)/C3=C(C=CC(=C3)Cl)O
# Summary of the method: as §1
# [2] = compound: C1=CC(=CC=C1C2=NC3=C(N2)C=C(C=C3)C(=O)N)OC4=CC=C(C=C4)Cl
# Summary of the method: as §1
# [3] = compound: C1=CC2=C(C=CC(=C2)/C=C\3/C(=O)NC(=NCC4=CC=CS4)S3)N=C1
# Summary of the method: as §1
# [4] = compound: C1=CC2=NC=CN=C2C=C1/C=C/3\C(=O)NC(=O)S3
# Summary of the method: as §1
# [5] = compound: C1=CC=C(C=C1)C2=NC(=C(N2)C3=CC=NC=C3)C4=CC(=C(C=C4)Cl)O
# Summary of the method: as §1
# [6] = compound: C1=CC=C2C(=C1)C3=NNC4=CC=CC(=C43)C2=O
# Summary of the method: as §1
# [7] = compound: C1CCN(C1)C(=O)NC2=CC=CC(=C2)NC3=NC=C(C(=N3)NCCC4=CN=CN4)Br
# Summary of the method: as §1
# [8] = compound: C1CN(CCC1(CC2=CC=C(C=C2)Cl)N)C3=NC=NC4=C3C=CN4
# Summary of the method: as §1
# IRAK-1-4 Inhibitor I = compound: C1COCCN1CCN2C3=CC=CC=C3N=C2NC(=O)C4=CC(=CC=C4)[N+](=O)[O-] [IRAK-1-4 Inhibitor I]
# Summary of the method: as §1
# ibrutinib = compound: C=CC(=O)N1CCC[C@@H](n2nc(-c3ccc(Oc4ccccc4)cc3)c3c(N)ncnc32)C1 [ibrutinib]
# Summary of the method: as §1
# [9] = compound: CC(=O)c1cnc2ccc(-c3cc(Cl)c(O)c(Cl)c3)nc2c1N[C@H]1CC[C@H](CN(C)C)CC1
# Summary of the method: as §1
# ralimetinib = compound: CC(C)(C)Cn1c(N)nc2ccc(-c3[nH]c(C(C)(C)C)nc3-c3ccc(F)cc3)nc21 [ralimetinib]
# Summary of the method: as §1
# [10] = compound: CC(C)(O)CC(=O)NCCn1ccc2ncnc(Nc3ccc(Oc4cccc(C(F)(F)F)c4)c(Cl)c3)c21
# Summary of the method: as §1
# [11] = compound: CC(C)C1=C2N=C(C=C(N2N=C1)NCC3=CC=CC=C3)NCCCCCCN
# Summary of the method: as §1
# [12] = compound: CC1=C(C(CC(=O)N1)C2=CC=C(C=C2)C(F)(F)F)C(=O)NC3=C(C=C4C(=C3)C=NN4)F
# Summary of the method: as §1
# [13] = compound: CC1=C(C2=C(C=C1)C(=O)C3=CC=CC=C3N2CCCN)C
# Summary of the method: as §1
# [14] = compound: CC1=C(C=C(C=C1)NC(=O)C2=CC(=CC=C2)C(C)(C)C#N)NC3=CC4=C(C=C3)N=CN(C4=O)C
# Summary of the method: as §1
# [15] = compound: CC1=C(C=C(C=C1)NC(=O)C2=CC(=CC=C2)N(C)C)NC(=O)C3=CC=C(C=C3)O
# Summary of the method: as §1
# [16] = compound: CC1=CC=C(C=C1)SC2=C3C=C(SC3=CN=C2)C(=O)N
# Summary of the method: as §1
# UniProt O43156, sequence (O43156 whole entry, looked up): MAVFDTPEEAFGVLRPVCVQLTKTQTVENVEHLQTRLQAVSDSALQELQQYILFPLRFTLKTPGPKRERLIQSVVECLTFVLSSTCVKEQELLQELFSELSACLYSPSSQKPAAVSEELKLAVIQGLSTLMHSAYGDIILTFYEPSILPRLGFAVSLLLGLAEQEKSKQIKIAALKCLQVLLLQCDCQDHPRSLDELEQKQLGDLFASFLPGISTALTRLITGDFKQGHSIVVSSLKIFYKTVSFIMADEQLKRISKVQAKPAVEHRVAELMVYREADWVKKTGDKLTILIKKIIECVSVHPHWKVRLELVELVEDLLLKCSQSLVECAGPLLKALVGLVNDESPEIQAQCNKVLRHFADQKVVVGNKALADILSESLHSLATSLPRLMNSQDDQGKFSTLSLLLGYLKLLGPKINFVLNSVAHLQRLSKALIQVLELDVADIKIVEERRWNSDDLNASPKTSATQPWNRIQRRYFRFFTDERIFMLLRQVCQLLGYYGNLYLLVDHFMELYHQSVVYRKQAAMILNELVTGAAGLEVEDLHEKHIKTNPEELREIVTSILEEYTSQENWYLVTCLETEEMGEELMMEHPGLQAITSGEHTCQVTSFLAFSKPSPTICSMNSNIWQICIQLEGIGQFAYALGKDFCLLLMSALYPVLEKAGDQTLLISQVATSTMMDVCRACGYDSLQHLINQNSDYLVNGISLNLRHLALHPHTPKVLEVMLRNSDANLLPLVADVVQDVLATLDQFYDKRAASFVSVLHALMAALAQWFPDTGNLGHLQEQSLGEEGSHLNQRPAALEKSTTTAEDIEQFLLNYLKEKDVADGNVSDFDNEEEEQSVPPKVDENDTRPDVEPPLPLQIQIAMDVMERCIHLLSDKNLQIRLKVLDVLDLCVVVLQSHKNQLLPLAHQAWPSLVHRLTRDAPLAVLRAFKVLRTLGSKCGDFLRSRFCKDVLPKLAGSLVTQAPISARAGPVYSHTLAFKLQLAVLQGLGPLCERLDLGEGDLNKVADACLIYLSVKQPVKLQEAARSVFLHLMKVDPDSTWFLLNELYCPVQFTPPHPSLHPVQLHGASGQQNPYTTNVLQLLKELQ
# UniProt Q5TEJ8, sequence (Q5TEJ8 whole entry, looked up): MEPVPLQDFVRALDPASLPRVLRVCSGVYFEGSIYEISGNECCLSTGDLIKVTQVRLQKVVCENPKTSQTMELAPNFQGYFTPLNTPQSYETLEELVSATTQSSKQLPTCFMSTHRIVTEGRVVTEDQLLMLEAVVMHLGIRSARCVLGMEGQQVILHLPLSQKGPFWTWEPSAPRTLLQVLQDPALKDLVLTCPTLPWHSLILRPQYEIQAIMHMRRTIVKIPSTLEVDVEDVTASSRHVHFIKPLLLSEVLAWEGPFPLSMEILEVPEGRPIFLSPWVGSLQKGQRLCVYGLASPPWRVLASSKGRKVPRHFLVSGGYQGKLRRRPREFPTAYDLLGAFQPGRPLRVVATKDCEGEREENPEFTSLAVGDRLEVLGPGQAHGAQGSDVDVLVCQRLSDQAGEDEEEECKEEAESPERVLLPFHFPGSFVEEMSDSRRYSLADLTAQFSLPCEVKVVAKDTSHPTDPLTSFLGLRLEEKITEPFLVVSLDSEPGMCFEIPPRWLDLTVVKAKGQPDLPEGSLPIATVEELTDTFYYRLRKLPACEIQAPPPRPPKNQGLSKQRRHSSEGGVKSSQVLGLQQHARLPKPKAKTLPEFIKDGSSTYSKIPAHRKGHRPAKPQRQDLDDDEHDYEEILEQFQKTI
# UniProt P0DPH7, sequence (P0DPH7 whole entry, looked up): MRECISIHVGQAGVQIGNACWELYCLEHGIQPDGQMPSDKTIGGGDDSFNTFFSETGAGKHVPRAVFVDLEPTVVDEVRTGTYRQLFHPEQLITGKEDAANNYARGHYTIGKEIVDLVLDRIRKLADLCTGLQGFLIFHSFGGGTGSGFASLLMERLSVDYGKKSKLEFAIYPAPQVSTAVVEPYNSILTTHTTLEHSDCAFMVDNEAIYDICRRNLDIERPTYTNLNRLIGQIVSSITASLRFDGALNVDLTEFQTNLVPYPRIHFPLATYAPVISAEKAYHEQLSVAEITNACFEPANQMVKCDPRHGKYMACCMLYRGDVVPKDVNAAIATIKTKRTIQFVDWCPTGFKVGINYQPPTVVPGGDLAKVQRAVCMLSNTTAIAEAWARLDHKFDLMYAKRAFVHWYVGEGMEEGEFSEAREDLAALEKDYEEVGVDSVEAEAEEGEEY
# UniProt Q9NUY8, sequence (Q9NUY8 whole entry, looked up): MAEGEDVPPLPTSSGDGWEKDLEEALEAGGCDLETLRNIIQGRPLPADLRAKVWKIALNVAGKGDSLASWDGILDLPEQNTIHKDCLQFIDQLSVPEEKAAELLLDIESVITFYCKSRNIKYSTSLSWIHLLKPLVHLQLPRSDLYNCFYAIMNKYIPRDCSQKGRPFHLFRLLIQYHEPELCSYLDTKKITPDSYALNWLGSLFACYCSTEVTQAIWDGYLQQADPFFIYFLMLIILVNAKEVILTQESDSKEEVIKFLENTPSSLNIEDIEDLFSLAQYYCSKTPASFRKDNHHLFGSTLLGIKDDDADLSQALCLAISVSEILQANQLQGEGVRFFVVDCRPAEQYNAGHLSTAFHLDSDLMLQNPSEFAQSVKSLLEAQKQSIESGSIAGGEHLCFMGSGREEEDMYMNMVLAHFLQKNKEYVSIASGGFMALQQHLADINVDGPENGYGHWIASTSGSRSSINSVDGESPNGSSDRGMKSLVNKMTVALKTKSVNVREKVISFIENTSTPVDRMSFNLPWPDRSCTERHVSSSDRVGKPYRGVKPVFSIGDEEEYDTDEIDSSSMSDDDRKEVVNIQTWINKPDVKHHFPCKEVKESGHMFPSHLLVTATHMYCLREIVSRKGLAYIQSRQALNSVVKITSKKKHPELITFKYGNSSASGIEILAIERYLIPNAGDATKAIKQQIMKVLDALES
# UniProt Q5BVD1, sequence (Q5BVD1 whole entry, looked up): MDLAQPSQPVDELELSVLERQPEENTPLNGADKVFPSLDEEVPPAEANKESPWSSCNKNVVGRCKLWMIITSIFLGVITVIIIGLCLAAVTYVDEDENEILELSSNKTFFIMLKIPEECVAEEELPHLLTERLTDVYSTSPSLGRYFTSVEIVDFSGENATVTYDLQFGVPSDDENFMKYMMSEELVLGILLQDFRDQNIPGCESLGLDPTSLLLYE
# UniProt P17480, sequence (P17480 whole entry, looked up): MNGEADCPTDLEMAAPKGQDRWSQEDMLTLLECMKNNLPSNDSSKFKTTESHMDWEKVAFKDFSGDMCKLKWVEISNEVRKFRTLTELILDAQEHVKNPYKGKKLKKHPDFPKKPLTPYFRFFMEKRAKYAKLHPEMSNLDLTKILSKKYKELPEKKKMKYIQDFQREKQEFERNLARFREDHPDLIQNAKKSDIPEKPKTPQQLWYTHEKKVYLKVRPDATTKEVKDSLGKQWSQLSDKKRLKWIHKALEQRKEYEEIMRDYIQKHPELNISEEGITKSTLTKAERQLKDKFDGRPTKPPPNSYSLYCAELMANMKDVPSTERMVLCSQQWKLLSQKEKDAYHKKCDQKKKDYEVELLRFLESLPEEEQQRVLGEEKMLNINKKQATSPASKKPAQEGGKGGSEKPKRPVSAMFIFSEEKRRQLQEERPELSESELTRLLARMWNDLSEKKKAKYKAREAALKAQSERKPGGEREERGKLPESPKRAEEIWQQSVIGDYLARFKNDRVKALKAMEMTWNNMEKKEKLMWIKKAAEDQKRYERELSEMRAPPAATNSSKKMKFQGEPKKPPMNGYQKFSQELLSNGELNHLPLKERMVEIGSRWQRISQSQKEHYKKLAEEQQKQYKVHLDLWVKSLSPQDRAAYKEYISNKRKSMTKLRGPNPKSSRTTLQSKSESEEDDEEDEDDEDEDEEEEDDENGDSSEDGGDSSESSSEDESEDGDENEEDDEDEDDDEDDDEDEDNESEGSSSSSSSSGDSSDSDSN
# UniProt Q6PJ69, sequence (Q6PJ69 whole entry, looked up): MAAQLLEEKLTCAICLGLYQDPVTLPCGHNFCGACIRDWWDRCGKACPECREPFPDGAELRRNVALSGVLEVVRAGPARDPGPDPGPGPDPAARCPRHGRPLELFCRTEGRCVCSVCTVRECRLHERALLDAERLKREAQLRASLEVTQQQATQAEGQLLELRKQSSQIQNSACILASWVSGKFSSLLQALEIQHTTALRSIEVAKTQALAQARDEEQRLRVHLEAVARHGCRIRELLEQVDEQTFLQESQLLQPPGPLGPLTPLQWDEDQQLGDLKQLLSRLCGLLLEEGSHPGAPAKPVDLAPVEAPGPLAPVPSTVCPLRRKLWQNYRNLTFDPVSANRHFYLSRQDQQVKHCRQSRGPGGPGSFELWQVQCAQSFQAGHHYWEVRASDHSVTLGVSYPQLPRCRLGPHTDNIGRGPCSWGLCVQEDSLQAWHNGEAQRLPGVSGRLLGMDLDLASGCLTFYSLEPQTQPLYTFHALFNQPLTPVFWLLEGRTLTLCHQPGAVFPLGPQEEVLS
# UniProt P51668, sequence (P51668 whole entry, looked up): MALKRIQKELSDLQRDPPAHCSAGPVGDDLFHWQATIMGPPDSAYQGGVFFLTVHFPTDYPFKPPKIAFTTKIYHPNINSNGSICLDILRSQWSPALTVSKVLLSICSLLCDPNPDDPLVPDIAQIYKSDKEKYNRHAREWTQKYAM
# UniProt Q8N511, sequence (Q8N511 whole entry, looked up): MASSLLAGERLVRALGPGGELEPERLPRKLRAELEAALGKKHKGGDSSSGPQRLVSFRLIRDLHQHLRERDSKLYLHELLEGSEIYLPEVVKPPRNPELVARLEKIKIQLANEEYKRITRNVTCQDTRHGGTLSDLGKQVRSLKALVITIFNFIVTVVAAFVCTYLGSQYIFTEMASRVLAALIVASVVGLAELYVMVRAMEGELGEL
Target,log2 fold change (erlotinib),log2 fold change [1],log2 fold change [2],log2 fold change [3],log2 fold change [4],log2 fold change [5],log2 fold change [6],log2 fold change [7],log2 fold change [8],log2 fold change (IRAK-1-4 Inhibitor I),log2 fold change (ibrutinib),log2 fold change [9],log2 fold change (ralimetinib),log2 fold change [10],log2 fold change [11],log2 fold change [12],log2 fold change [13],log2 fold change [14],log2 fold change [15],log2 fold change [16]
TMEM199 (UniProt Q8N511),0.002,-0.03,-0.034,0.032,0.018,-0.013,-0.087,-0.065,0.027,-0.033,0.067,0.001,-0.001,-0.078,-0.003,0.001,-0.275 (active),-0.043,-0.016,0.009
TUBA3C (UniProt P0DPH7),0.03,-0.605,0.039,-0.029,0.023,-0.023,-0.01,-0.011,0.036,0.037,-0.009,-0.007,0.041,-0.045,-0.047,0.002,0.029,-0.021,0.038,0.001
TMEM263 (UniProt Q8WUH6),-0.114,-0.104,0.273,-0.119,-0.022,-0.05,-0.012,-0.006,0.095,0.026,-0.04,-0.003,-0.037,-0.174,-0.002,0.349,0.049,-0.058,0.004,-0.079
TMEM164 (UniProt Q5U3C3),0.067,-0.141,-0.009,-0.093,0.104,-0.056,-0.211,-0.057,0.153,0.094,0.053,-0.066,-0.171,-0.252,-0.035,-0.184,-0.153,0.255,0.027,-0.061
UBTF (UniProt P17480),0.02,0.015,0.018,0.03,-0.009,0.002,0.027,0.009,-0.022,-0.024,0.026,0.025,0.017,-0.002,0.016,0.046,-0.075,-0.022,0.044,-0.002
TTMP isoform 3 (UniProt Q5BVD1),0.121,-0.173,-0.023,-0.106,-0.026,-0.026,-0.08,-0.05,0.086,0.193,0.09,0,-0.034,-0.22,-0.038,-0.091,-0.02,0.296,-0.004,-0.099
TTI1 (UniProt O43156),-0.017,0.033,-0.049,0.003,-0.012,-0.02,-0.003,-0.032,-0.037,0.015,0,0.014,0.018,-0.049,-0.029,0.013,0.02,0.068,-0.009,0.026
TBK1 (UniProt Q9UHD2),-0.005,-0.066,-0.03,0.006,-0.067,0.023,0.238,0.214,-0.047,0.082,-0.02,0.159,-0.007,-0.035,0.047,0.015,-0.016,-0.034,0.032,-0.013
TRIM65 (UniProt Q6PJ69),0.047,-0.072,-0.008,0.021,-0.005,-0.044,-0.054,0.026,0.007,-0.025,0.053,0.073,0.046,-0.035,0.005,0.047,0.006,0.006,0.003,-0.063
TBC1D23 (UniProt Q9NUY8),0.003,-0.01,0.017,0.022,-0.015,0.011,-0.018,-0.018,-0.001,0,0.034,0.002,0.004,-0.021,0.03,0.032,-0.05,0.014,0.012,-0.012
TPM1 (UniProt H7BYY1),-0.034,-0.004,-0.057,0.026,-0.008,0.091,-0.041,0.012,-0.02,-0.071,-0.002,-0.018,-0.035,0.068,0.037,-0.027,0.023,-0.045,0.039,-0.034
TNPO3 (UniProt Q9Y5L0),0.022,0.001,-0.019,-0.018,0.019,-0.008,0,0.018,0.017,0.021,-0.008,0.015,0.003,-0.023,-0.033,-0.006,0,-0.015,0.003,0.008
TMEM87B (UniProt Q96K49),-0.016,0.103,0.093,-0.003,0.117,0.03,-0.019,0.006,-0.008,-0.045,-0.076,-0.017,-0.003,-0.001,-0.047,-0.011,-0.01,-0.012,0.028,-0.012
THEMIS2 (UniProt Q5TEJ8),-0.035,0.006,0.004,0.036,0.031,-0.041,-0.024,-0.02,0.042,0.031,0.029,-0.038,0.059,-0.037,-0.009,0.029,-0.051,-0.023,-0.042,0.126
UBE2D1 (UniProt P51668),-0.043,0.008,0.072,-0.007,-0.032,0.008,-0.006,-0.042,0.015,-0.038,-0.033,0.017,-0.009,0.073,0.01,-0.03,-0.007,-0.002,0.043,-0.007
TRAPPC9 isoform 2 (UniProt Q96Q05),0.033,0.113,-0.01,0.006,-0.04,-0.012,-0.005,0.027,0.034,0.027,0.003,0.019,0.055,-0.025,-0.003,-0.043,-0.023,0.02,-0.016,-0.001

# Reference: the supplement of paper PMC10849652
